Consider eight compounds from PubChem BioAssay (Tox21).

The nature of assay [1]: qHTS assay to identify small molecule agonists of the sonic hedgehog signaling (Shh) pathway (AID 1259368; calls by dose curve;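 also: NIH/3T3-derived 3T3Gli1-Luc cells carrying a stable Gli1-driven firefly luciferase reporter; series mostly up to about 92 µM; nearly all actives have a fitted effect of over 15% in size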). An outline of the steps: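 Stable NIH/3T3 Gli1-Luc reporter clone; 24 hr cpd exposure after a 4 hr settling period; luminescence endpoint.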
For orientation: In qHTS, concentration-response curves come from the screen itself.

Assay [2] can be described thus: qHTS assay to identify small molecule antagonists of the sonic hedgehog signaling (Shh) pathway (AID 1259369; calls by dose curve; also: nearly all actives have a fitted effect of over 45% in size; also: potency is read from the fitted curve at half-maximal effect). A digest of the protocol: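 Gli1 transcriptional reporter (firefly Luc) in NIH/3T3 background, conditioned-medium activated. 24hr exposure, luminescence endpoint.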
The target of assay [3] is Estrogen receptor beta (Homo sapiens) (UniProt Q92731). Put plainly: qHTS assay to identify small molecule agonists of the estrogen receptor beta (ER-beta) signaling pathway (AID 1259377; active = well fitted activation curve with a large enough effect in the signal ratio in the repeat runs, not every such curve was filed as active; the % refers to the signal ratio). A digest of the protocol: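 Beta-lactamase reporter readout: fluorescence of LiveBLAzer B/G FRET substrate after 2 h at room temperature, following 16 h compound treatment of ER-beta-UAS-bla HEK293T cells at 37C in 2% charcoal-stripped FBS medium.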
Sequence of Estrogen receptor beta (Homo sapiens) (Q92731 whole entry, looked up): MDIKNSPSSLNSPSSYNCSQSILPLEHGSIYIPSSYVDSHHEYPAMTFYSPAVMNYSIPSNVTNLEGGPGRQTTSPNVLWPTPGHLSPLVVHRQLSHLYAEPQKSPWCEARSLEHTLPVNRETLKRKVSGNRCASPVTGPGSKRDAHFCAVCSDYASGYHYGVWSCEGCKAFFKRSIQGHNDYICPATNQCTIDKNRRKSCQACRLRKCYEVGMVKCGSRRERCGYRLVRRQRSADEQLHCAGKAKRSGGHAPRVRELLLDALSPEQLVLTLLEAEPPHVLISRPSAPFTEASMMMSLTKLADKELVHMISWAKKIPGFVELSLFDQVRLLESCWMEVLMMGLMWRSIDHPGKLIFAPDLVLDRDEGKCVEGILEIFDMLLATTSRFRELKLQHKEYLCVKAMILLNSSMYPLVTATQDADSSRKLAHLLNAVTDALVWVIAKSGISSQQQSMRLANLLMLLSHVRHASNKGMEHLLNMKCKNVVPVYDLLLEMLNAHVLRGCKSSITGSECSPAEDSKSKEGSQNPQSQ

For assay [4] the target is unchanged. The assay can be described thus: qHTS assay to identify small molecule antagonists of the estrogen receptor beta (ER-beta) signaling pathway (AID 1259378; active = well fitted inhibition curve with a large enough effect in the signal ratio in the repeat runs, not every such curve was filed as active; the % refers to the signal ratio; also: potency is read from the fitted curve at half-maximal effect). A digest of the protocol:
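ER-beta-UAS-bla HEK293T cells in 2% charcoal-stripped FBS medium treated with compound plus 1nM final 17-beta-estradiol for 16 hr at 37C. Beta-lactamase reporter read by FRET substrate fluorescence after 2 hours at room temperature.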

The nature of assay [5]: qHTS assay to identify small molecule agonists of the androgen receptor (AR) signaling pathway in the presence of an antagonist - cell viability counter screen (AID 1259379). Also: nearly all actives have a fitted effect of over 25% in size. Also: potency is read from the fitted curve at half-maximal effect. A digest of the protocol:
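Counter screen for cell viability run in parallel with the AR agonist-mode luciferase assay. MDA-kb2 cells were co-treated with nilutamide (3.0uM final) and compounds, then incubated 16 hr at 37C, and CellTiter-Fluor fluorescence was measured.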

Assay [6] can be described thus: qHTS assay to identify small molecule agonists of the estrogen receptor beta (ER-beta) signaling pathway - cell viability counter screen (AID 1259380). Also: nearly all actives have a fitted effect of over 30% in size. Also: potency is read from the fitted curve at half-maximal effect. An outline of the steps:
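In this qHTS counter screen, HEK293T cells carrying an ER-beta/UAS beta-lactamase reporter, grown in 2% charcoal-stripped FBS, received compound for 16 hr; ATP-based CellTiter-Glo luminescence was then read after 30 min at room temperature.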

For assay [7], the target named is Androgen receptor (Homo sapiens) (UniProt P10275). Put plainly: qHTS assay to identify small molecule agonists of the androgen receptor (AR) signaling pathway in the presence of an antagonist (AID 1259381; calls by dose curve; also: nearly all actives have a fitted effect of over 15% in size). An outline of the steps:
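AR antagonist background: nilutamide 3.0uM final. Cell line: MDA-kb2, MMTV-driven luciferase, responsive to both AR and GR. Exposure 16hr, 37C, no CO2; ONE-Glo luminescence.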

The nature of assay [8]: qHTS assay to identify small molecule antagonists of the estrogen receptor beta (ER-beta) signaling pathway - cell viability counter screen (AID 1259382). Also: series mostly up to about 92 µM; nearly all actives have a fitted effect of over 55% in size. An outline of the steps:
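HEK293T ER-beta-UAS-bla, 2% charcoal-stripped FBS; compounds + 1nM E2 16 hr 37C; CellTiter-Glo luminescence, 30 min RT.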

A short description of assay [9]: qHTS assay to identify small molecule agonists of the estrogen receptor alpha (ER-alpha) signaling pathway in the presence of an antagonist - cell viability counter screen (AID 1259386).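 Also: series mostly up to about 92 µM; cells exposed to compounds for 22 h at 37 °C before the viability read; nearly all actives have a fitted effect of over 30% in size.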 An outline of the steps:
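Steps: 5-day stripped-FBS culture; seed and incubate 24hr; add ICI-182,780 (10.0nM final); pin 15-point compound titration; incubate 22hr at 37C; add CellTiter-Fluor at 21hr; read fluorescence.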

Assay [10] has as its target Progesterone receptor (Homo sapiens) (UniProt P06401). Put plainly: qHTS assay to identify small molecule agonists of the progesterone receptor (PR) signaling pathway (AID 1346784; calls by dose curve; also: nearly all actives have a fitted effect of over 30% in size). An outline of the steps:
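HEK 293T PR-UAS-bla reporter cells, 2% charcoal-stripped FBS; 6 hr settle at 37C/5% CO2, compound (DMSO) 16 hr, LiveBLAzer B/G FRET substrate 2 hr RT, fluorescence intensity read.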

Assay [11] shares this target. The assay can be described thus: qHTS assay to identify small molecule antagonists of the progesterone receptor (PR) signaling pathway (AID 1346795; active = well fitted inhibition curve with a large enough effect in the signal ratio in the repeat runs, not every such curve was filed as active; the % refers to the signal ratio; also: potency is read from the fitted curve at half-maximal effect). A digest of the protocol: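 Beta-lactamase reporter, HEK293T PR-UAS-bla line; 2% charcoal-stripped FBS; 6 hr pre-incubation, 37C/5% CO2. Compound + R5020 1 nM final, 16 hr. LiveBLAzer B/G FRET substrate, 2 hr RT; fluorescence intensity read.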

The nature of assay [12]: qHTS assay to identify small molecule antagonists of the progesterone receptor (PR) signaling pathway - cell viability counter screen (AID 1346798). Also: series mostly up to about 92 µM; nearly all actives have a fitted effect of over 50% in size. A digest of the protocol:
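Luminescence readout (CellTiter-Glo, 30 min, RT) of viability in PR-UAS-bla HEK293T cells exposed to compound and R5020 agonist for 16 hr at 37C, 5% CO2; run in the same wells as the beta-lactamase reporter read.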

Assay [13] is described as follows: qHTS assay to identify small molecule antagonists of the TGF-beta/Smad signaling pathway - cell viability counter screen (AID 1346824). Also: nearly all actives have a fitted effect of over 50% in size. An outline of the steps:
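SBE-bla HEK 293T cells, incubated overnight, then compound plus 0.25 ng/mL TGF-beta1 (stock added) for 5 hr at 37 C. Viability was read in the same wells by CellTiter-Glo luminescence after 30 min at room temperature.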

The nature of assay [14]: qHTS assay to identify small molecule agonists of the TGF-beta/Smad signaling pathway - cell viability counter screen (AID 1346829). Also: top concentration of the series differs between compounds; nearly all actives have a fitted effect of over 45% in size. An outline of the steps:
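Same-well cytotoxicity: CellTiter-Glo added after the 2 hr room-temperature beta-lactamase substrate step, luminescence measured 30 min later; cells had 5 hr of compound at 37 C.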

Assay [15] is described as follows: qHTS assay to identify small molecule agonists of the TGF-beta/Smad signaling pathway (AID 1346859; active = well fitted activation curve with a large enough effect in the signal ratio in the repeat runs, not every such curve was filed as active; the % refers to the signal ratio; also: series mostly up to about 77 µM). A digest of the protocol:
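Read-out: fluorescence at 460 and 530 nm (405 nm excitation) after a 2 hr room-temperature incubation with beta-lactamase FRET substrate. SBE-bla HEK 293T cells had been treated with test compounds for 5 hr at 37 C.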

Assay [16] concerns the target Thyrotropin-releasing hormone receptor (Homo sapiens) (UniProt P34981). Put plainly: qHTS assay to identify small molecule antagonists of the thyrotropin-releasing hormone receptor (TRHR) signaling pathway (AID 1346877; active = well fitted inhibition curve with a large enough effect in the repeat runs, not every such curve was filed as active; also: series mostly up to about 51 µM). An outline of the steps: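 Human TRHR in HEK293 cells; inhibition of the intracellular calcium rise triggered by 1 nM TRH was followed by fluorescence over 3 min. Compounds were run at 15 concentrations, three replicates each.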

Assay [17] is described as follows: qHTS assay to identify small molecule agonists or antagonists of the thyroid stimulating hormone receptor (TSHR) signaling pathway - wild type cell line counter screen (AID 1259384; calls by dose curve). An outline of the steps:
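Wild-type Hek293 cells, 800/well, 18 h at 37C, then compound with Ro20-1724 for 30 min RT. cAMP by HTRF (cAMP-d2/anti-cAMP cryptate), 1 h RT, fluorescence read. 15 concentrations, triplicates.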

Assay [18] addresses Thyrotropin receptor (Homo sapiens) (UniProt P16473). The assay can be described thus: qHTS assay to identify small molecule antagonists of the thyroid stimulating hormone receptor (TSHR) signaling pathway (AID 1259385; calls by dose curve; also: nearly all actives have a fitted effect of over 20% in size; also: potency is read from the fitted curve at half-maximal effect). A digest of the protocol: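 TSHR-HEK293 cells (800/well) plated 18 h, then compounds with Ro20-1724 and TSH at 1.5 ng/mL final, 30 min at room temperature. cAMP quantified by HTRF (cAMP-d2/anti-cAMP-cryptate, 1 h); 15 concentrations in triplicate.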

Assay [19] can be described thus: qHTS assay to identify small molecule agonists of the progesterone receptor (PR) signaling pathway - cell viability counter screen (AID 1346799; calls by dose curve; also: nearly all actives have a fitted effect of over 45% in size; also: potency is read from the fitted curve at half-maximal effect). An outline of the steps: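 HEK293T PR-UAS-bla, 3,000 cells/well, 2% charcoal-stripped FBS; 6 h settle, compound 16 h at 37C/5% CO2; LiveBLAzer 2 h RT, then CellTiter-Glo 30 min RT, luminescence read.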

Molecules are shown by their SMILES. Where “and” joins values, the source holds several entries; their conditions need not be identical. Equal entries are not always repeated. Records with an inconclusive call do not appear. Some compounds were tested as several samples or in several runs, with calls that do not always agree. Calls of active or inactive are those of the source. Unless noted, calls follow the shape of the dose curve; as a rule, active = well fitted curve in the direction sought with a large enough effect in the repeat runs; inconclusive = weak or mixed curves; inactive = no such curve, though single readings can be large; an effect the other way counts as inactive or inconclusive.

Sequence of Progesterone receptor (Homo sapiens) (P06401 whole entry, looked up): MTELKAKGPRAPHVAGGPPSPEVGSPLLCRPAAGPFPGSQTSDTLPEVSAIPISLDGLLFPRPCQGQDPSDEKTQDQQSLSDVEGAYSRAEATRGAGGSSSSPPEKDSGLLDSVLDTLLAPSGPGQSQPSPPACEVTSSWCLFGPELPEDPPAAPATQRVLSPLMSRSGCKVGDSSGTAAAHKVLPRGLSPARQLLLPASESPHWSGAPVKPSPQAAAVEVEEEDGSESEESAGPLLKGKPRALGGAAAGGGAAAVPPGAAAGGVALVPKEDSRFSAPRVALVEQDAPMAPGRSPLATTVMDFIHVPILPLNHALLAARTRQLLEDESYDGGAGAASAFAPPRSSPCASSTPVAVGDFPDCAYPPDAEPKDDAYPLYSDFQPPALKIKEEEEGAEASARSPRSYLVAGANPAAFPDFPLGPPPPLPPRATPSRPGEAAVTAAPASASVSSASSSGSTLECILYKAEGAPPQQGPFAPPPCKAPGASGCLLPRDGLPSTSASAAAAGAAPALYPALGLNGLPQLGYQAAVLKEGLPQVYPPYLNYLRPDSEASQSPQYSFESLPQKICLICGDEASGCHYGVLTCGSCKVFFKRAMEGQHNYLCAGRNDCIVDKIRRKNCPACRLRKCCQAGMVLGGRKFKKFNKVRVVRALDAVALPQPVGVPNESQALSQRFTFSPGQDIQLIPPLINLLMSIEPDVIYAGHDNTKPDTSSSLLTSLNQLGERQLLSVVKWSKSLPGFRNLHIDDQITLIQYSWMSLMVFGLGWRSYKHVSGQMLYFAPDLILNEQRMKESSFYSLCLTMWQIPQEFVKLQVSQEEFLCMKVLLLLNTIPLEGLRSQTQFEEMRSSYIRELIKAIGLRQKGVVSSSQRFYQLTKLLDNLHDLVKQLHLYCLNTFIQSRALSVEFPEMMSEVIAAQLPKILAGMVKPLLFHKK
Sequence of Thyrotropin-releasing hormone receptor (Homo sapiens) (P34981 whole entry, looked up): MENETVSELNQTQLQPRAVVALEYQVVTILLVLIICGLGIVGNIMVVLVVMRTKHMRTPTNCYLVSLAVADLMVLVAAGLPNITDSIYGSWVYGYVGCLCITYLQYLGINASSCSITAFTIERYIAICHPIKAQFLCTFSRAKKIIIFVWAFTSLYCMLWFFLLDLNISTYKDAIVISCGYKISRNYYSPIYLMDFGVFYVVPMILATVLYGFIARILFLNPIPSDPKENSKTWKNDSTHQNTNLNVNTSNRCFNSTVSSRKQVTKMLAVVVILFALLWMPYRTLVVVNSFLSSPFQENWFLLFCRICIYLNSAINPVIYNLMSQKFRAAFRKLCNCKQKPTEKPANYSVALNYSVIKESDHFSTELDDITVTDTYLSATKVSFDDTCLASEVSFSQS
Sequence of Androgen receptor (Homo sapiens) (P10275 whole entry, looked up): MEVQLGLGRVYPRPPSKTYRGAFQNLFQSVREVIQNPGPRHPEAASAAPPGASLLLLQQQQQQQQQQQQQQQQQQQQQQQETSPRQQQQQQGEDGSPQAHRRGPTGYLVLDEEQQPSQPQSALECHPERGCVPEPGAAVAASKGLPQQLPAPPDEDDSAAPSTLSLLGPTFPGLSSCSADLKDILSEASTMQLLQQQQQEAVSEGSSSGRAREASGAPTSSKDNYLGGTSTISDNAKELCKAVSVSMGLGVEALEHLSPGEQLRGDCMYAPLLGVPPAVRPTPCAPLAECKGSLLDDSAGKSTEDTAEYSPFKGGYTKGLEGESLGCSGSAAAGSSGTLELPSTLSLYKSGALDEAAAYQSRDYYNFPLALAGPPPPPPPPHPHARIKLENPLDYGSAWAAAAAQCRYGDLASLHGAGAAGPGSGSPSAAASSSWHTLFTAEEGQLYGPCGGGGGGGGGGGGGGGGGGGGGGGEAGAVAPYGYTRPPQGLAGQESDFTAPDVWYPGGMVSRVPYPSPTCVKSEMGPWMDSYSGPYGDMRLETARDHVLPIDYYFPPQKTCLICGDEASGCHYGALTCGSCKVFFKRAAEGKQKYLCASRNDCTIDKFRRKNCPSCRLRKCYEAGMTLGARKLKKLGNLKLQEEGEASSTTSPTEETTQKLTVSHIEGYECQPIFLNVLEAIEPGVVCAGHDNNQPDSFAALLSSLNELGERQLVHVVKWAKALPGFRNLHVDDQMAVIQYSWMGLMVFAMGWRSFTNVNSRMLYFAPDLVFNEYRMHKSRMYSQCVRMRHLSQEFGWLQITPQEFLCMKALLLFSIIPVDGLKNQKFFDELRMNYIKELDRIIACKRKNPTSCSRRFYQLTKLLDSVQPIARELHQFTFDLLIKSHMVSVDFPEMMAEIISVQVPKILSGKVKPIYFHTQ
Sequence of Thyrotropin receptor (Homo sapiens) (P16473 whole entry, looked up): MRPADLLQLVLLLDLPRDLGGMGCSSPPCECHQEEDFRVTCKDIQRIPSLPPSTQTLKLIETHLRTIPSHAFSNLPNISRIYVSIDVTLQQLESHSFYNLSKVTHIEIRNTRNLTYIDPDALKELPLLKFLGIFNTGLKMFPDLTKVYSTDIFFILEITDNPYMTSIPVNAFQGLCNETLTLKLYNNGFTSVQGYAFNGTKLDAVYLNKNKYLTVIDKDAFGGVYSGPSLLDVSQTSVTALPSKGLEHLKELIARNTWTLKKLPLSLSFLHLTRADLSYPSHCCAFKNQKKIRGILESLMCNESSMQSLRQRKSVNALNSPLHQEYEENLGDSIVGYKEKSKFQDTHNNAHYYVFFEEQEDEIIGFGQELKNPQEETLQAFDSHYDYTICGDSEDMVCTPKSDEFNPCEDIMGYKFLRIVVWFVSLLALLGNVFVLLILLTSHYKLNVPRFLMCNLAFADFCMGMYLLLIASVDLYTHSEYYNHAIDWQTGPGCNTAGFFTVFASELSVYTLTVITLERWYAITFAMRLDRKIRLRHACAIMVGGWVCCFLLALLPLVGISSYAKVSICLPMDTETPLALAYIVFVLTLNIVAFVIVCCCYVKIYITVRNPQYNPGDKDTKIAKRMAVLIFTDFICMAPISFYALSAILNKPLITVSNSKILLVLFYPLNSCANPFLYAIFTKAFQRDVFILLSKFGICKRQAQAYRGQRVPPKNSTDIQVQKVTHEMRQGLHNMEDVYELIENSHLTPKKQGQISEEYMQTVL

In the case of `c1ccc2cc(Nc3ccc(Nc4ccc5ccccc5c4)cc3)ccc2c1`, the Potency entry in assay [1], in assay [2], in assay [3], in [4], in [5] and in [6] was “inactive” each time. Also, the Potency result in [8], in assay [9], in [10], in assay [11], in assay [12] and in assay [13] was “inactive” throughout. In addition, the Potency entry in assay [14] and in [16] was “inactive” throughout. Moreover, the outcome in assay [7] and in assay [15] was inactive.

In the case of `CC(=O)C1(C)CC2=C(CCCC2(C)C)CC1C` (stereo not drawn), the Potency result in [1], in assay [2], in assay [3], in assay [4], in assay [5] and in [6] was “inactive” in each case. Moreover, the Potency result in [9], in [12], in [13], in assay [14] and in assay [16] was “inactive” in each case. The result in assay [7], in [17] and in assay [15] was inactive. Further, in assay [18], the Potency was 43.3 µM (active).

In the case of `COc1cc([C@@H]2c3cc4c(cc3[C@H](O)[C@H]3COC(=O)[C@H]23)OCO4)cc(OC)c1OC`, the Potency result in assay [1], in assay [3], in assay [4], in assay [6], in [8] and in [18] was “inactive” each time. The Potency result in assay [9], in [10], in assay [13], in assay [14] and in assay [16] was “inactive” throughout. In assay [2], the Potency is 5.4 nM (active) and 16.8 nM (active). Further, the outcome in assay [7], in assay [17] and in assay [15] was inactive.

With `Cc1cccc(C(=O)O)c1`, the Potency result in [1], in [3], in [4], in assay [5], in assay [6] and in assay [8] was “inactive” in each case. For the same compound, the Potency entry in assay [18], in assay [9], in assay [10], in assay [11], in assay [19] and in assay [13] was “inactive” throughout. Moreover, in assay [14], the Potency result was “inactive”. Further, the Potency in assay [2] is 381 nM (active) and inactive. Further, the result in [7], in assay [17] and in assay [15] was inactive.

In the case of `O=P(O)(O)O`, the Potency entry in [1], in assay [2], in assay [3], in assay [4], in assay [5] and in assay [6] was “inactive” each time. Also, the Potency entry in assay [18], in assay [9], in assay [10], in assay [11], in [12] and in [19] was “inactive” in each case. Further, the Potency entry in assay [13], in [14] and in assay [16] was “inactive” in each case. Moreover, the call in assay [17] and in assay [15] was inactive.

In the case of `CCCCCCCCCCCO`, the Potency entry in [1], in assay [2], in assay [3], in assay [4], in assay [5] and in assay [6] was “inactive” throughout. Besides, the Potency result in assay [8], in [18], in assay [9], in assay [10], in assay [11] and in assay [13] was “inactive” each time. Also, the Potency entry in assay [14] was “inactive”. In addition, the outcome in assay [17] and in assay [15] was inactive.

Turning to `CNCCCC12CCC(c3ccccc31)c1ccccc12`, the Potency result in assay [1], in assay [3], in [18], in assay [9], in [10] and in assay [13] was “inactive” each time. Moreover, the Potency entry in assay [14] and in assay [16] was “inactive” in each case. For the same compound, the Potency is 5.45 µM (active) in assay [2]; 26.6 µM (active) in assay [4]; 54.5 µM (active) in assay [5]; 15.4 µM (active) and 29.8 µM (active) in assay [6]; 19.3 µM (active) and inactive in [19]. The result in [17] and in assay [15] was inactive.

Turning to `C[C@]12CCC(=O)C=C1CC[C@@H]1[C@@H]2C(=O)C[C@@]2(C)[C@H]1CC[C@]2(O)C(=O)CO`, the Potency result in assay [1], in assay [3], in [4], in assay [5], in assay [6] and in [8] was “inactive” in each case. For the same compound, the Potency entry in assay [9], in assay [12], in assay [13] and in assay [14] was “inactive” throughout. The Potency in [2] was 54.5 µM (active) and inactive; in [11], 11.9 µM (active). The result in assay [15] was inactive.
